Assay outcomes from PubChem.
IDE exosite inh: displaces the probe from the exo-site of human IDE | P14735 | purified IDE, FL-6b probe fluorescence polarization; stronger effect = lower value | z-score at 20 µM | 17,000 tested, 6.3% active | AID 1259349;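 active = z-score of -3 or lower, meaning strong loss of probe binding signal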;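 note: His-tagged human IDE residues 42-1019 made in E. coli with 30 nM FL-6b probe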
The depositor's hits bear a star; ! = not confirmed by another sample. The entries come from a sample that favours hits as a whole.

SMILES	IDE exosite inh
CN1C(=O)c2cc(NS(=O)(=O)c3ccc(Cl)cc3)ccc2OC[C@H]2O[C@@H](CC(=O)Nc3ccc4c(c3)COC4)CC[C@@H]21	0.86
OC[C@H]1[C@H](c2ccc(/C=C/c3ccccc3)cc2)[C@@H]2CN(Cc3ccncc3)CCCCN12	-4.5*
O=C1CN(S(=O)(=O)c2ccccc2)C[C@@H]2[C@H](c3ccc(Br)cc3)[C@@H](CO)N12	1.4
COCC(=O)N1[C@H](CO)[C@H](c2ccc(-c3cccc(F)c3)cc2)[C@@H]1C#N	1.7
COc1ccc2c3c(n(C)c2c1)[C@@H](CO)N(C)CC31CCN(C(=O)c2ccc3c(c2)OCO3)CC1	-2.1
COc1ccc(C#Cc2ccc([C@@H]3[C@@H](CO)N4C(=O)CN(C(=O)c5ccncc5)C[C@@H]34)cc2)cc1	0.51
C[C@@H](O)C#Cc1ccc([C@H]2[C@H](CO)N3CCCCN(CC4CC4)C[C@@H]23)cc1	1.8
COc1cccc(S(=O)(=O)N2C[C@H](O)COC[C@@H]3O[C@H](CC(=O)N4CCN(c5ccccc5)CC4)CC[C@H]32)c1	0.21
O=C(CN1CCOCC1)N1CCCCN2[C@H](C1)[C@H](c1ccc(/C=C/c3ccccc3)cc1)[C@@H]2CO	-8.2*
C[C@H](CO)N1C[C@H](C)[C@H](CN(C)S(C)(=O)=O)Oc2cc(-c3ccncc3)ccc2S1(=O)=O	0.5
COc1cccc(CN2[C@@H]3CNC[C@H]2C3c2ccc(/C=C/c3ccccc3)cc2)c1 (stereo partly drawn)	-0.84
COc1ccc(-c2ccccc2[C@H]2[C@@H](C#N)N(C(=O)C3CC3)[C@H]2CO)cc1	3
Cc1ccccc1-c1ccc([C@H]2[C@H]3CN(C(=O)Nc4ccccc4)CCCCN3[C@H]2CO)cc1	0.8
Cc1ccc(-c2ccc([C@H]3[C@@H](CO)N4CCCCN(C(=O)c5ccncc5)C[C@@H]34)cc2)cc1	0.15
C[C@@H]1CN([C@H](C)CO)C(=O)Cc2cc(NC(=O)c3ccncc3)ccc2O[C@H]1CN(C)C(=O)Nc1ccc(F)cc1	2.2
O=C(Cc1ccccn1)N1CC(=O)N2[C@H](CO)[C@H](c3ccc(C#CC4CCCCC4)cc3)[C@@H]2C1	-0.63
O=C(C[C@H]1C=C[C@@H](NC(=O)Cc2cccnc2)[C@H](CO)O1)NCc1ccc2c(c1)OCO2	1.6
O=C([C@H]1[C@H](CO)[C@H]2Cn3c(cccc3=O)[C@H]2N1Cc1cocn1)N1CCC(Cc2ccccc2)CC1	-0.86
COCC(=O)N1CCCCN2[C@H](CO)[C@@H](c3ccc(C#Cc4cccnc4)cc3)[C@@H]2C1	0.082
C[C@H]1CN([C@@H](C)CO)C(=O)Cc2cc(NC(=O)c3ccncc3)ccc2O[C@@H]1CN(C)C(=O)Nc1ccc(F)cc1	1.9
O=C(c1ccccc1F)N1CC(=O)N2[C@H](CO)[C@H](c3ccc(C#Cc4ccccc4)cc3)[C@H]2C1	-2.4
CN(C)C(=O)C[C@@H]1C[C@H]2c3cc(NC(=O)Nc4ccc(F)cc4)ccc3O[C@H]2[C@H](CO)O1	0.15
C/C=C/c1ccc([C@H]2[C@H](CO)N3C(=O)CN(C(=O)c4ccc(F)cc4)C[C@@H]23)cc1	2.4
O=C(C1CCOCC1)N1CC(=O)N2[C@H](CO)[C@@H](c3ccc(/C=C/c4ccccc4)cc3)[C@@H]2C1	-5.5*
COc1cc(CN2CC3(CCN(C(=O)Nc4c(C)noc4C)CC3)c3c(n(C)c4cc(OC)ccc34)[C@@H]2CO)cc(OC)c1	-3.4*
SMILES	IDE exosite inh
COc1ccccc1C#Cc1ccc([C@@H]2[C@H](C#N)N(C(=O)C3CCCCC3)[C@H]2CO)cc1	-6.6*
O=C(C1CCOCC1)N1CC(=O)N2[C@@H](CO)[C@H](c3ccc(C4=CCCC4)cc3)[C@@H]2C1	1.1
O=C(c1ccncc1)N1CC(=O)N2[C@H](C1)[C@H](c1ccc(-c3ccccc3)cc1)[C@@H]2CO	1.3
CC(C)NC(=O)N1CC(=O)N2[C@H](C1)[C@@H](c1ccc(/C=C/c3ccccc3)cc1)[C@@H]2CO	-2.8
COc1ccccc1NC(=O)N1CC(=O)N2[C@H](C1)[C@H](c1ccc(-c3ccc(F)cc3)cc1)[C@@H]2CO	2.2
CN(C)CC#Cc1ccc([C@H]2[C@@H](CO)N3C(=O)CN(C(=O)Cc4ccccc4)C[C@H]23)cc1	0.095
CN1CCN(C(=O)C[C@H]2C[C@H]3c4cc(NS(C)(=O)=O)ccc4O[C@H]3[C@H](CO)O2)CC1	0.3
Cc1ccccc1-c1ccc([C@H]2[C@@H](CO)N3CCCCN(S(=O)(=O)c4cn(C)cn4)C[C@H]23)cc1	-17*
O=C(CN1CCOCC1)N1CC(=O)N2[C@H](CO)[C@H](c3ccc(/C=C/c4ccccc4)cc3)[C@@H]2C1	-8.7*
O=C(NCCc1ccncc1)[C@@H]1[C@@H](CO)[C@@H]2Cn3c(ccc(-c4ccccc4)c3=O)[C@@H]2N1C(=O)C1CC1	0.28
O=C(c1ccccc1F)N1CC(=O)N2[C@@H](CO)[C@H](c3ccc(C#Cc4ccccc4)cc3)[C@@H]2C1	-3.5*
COc1ccc(-c2ccc([C@H]3[C@H]4CNCC(=O)N4[C@H]3CO)cc2)cc1	3.2
COc1ccc(-c2ccc([C@H]3[C@H](C#N)N(C(=O)c4cccc(F)c4)[C@H]3CO)cc2)cc1	2.6
Cn1cnc(S(=O)(=O)N2CCCCN3[C@H](CO)[C@H](c4ccc(C5=CCCCC5)cc4)[C@@H]3C2)c1	-0.73
C/C=C/c1ccc([C@H]2[C@@H](CO)N(C(C)=O)[C@H]2CN(C)S(=O)(=O)CC)cc1	5
CC=Cc1ccc2n(c1=O)C[C@H]1N[C@@H]2[C@@H](C(=O)NC2CCCC2)[C@@H]1CO (mixture of isomers)	-0.39
N#C[C@H]1[C@H](c2ccc(C#Cc3ccccc3F)cc2)[C@@H](CO)N1C(=O)C1CCOCC1	-5.9*
COc1ccc(-c2ccc([C@H]3[C@H](CO)N4C(=O)CN(C(=O)c5cccnc5)C[C@@H]34)cc2)cc1	-1.8
Cc1cccc(-c2ccc([C@H]3[C@H]4CN(S(=O)(=O)c5cccc(C)c5)CCCCN4[C@H]3CO)cc2)c1	1.3
C[C@H]1CCCn2nncc2COCCNC1=O	-0.11
O=C(NC1CCCC1)N1CCCCN2[C@H](CO)[C@H](c3ccc(-c4cncnc4)cc3)[C@@H]2C1	3.7
COc1cc(CN2CC3(CCN(C(=O)c4cccnc4)CC3)c3c([nH]c4cc(OC)ccc34)[C@@H]2CO)cc(OC)c1	-4.1*
COCC(=O)N1CCCCN2[C@H](C1)[C@H](c1ccc(-c3ccc(OC)cc3)cc1)[C@@H]2CO	-0.9
C[C@@H]1CN([C@@H](C)CO)C(=O)c2cc(NC(=O)Cc3ccccc3)ccc2O[C@@H](C)CCCCO[C@@H]1CN(C)Cc1ccncc1	0.46
C[C@H](NC(=O)C[C@H]1CC[C@@H]2[C@H](COc3ccc(NC(=O)C4CCOCC4)cc3C(=O)N2C)O1)c1ccccc1	-0.86
SMILES	IDE exosite inh
N#C[C@@H]1[C@@H](c2ccc(C#CC3CC3)cc2)[C@H](CO)N1C(=O)c1cccc(F)c1	5.5
COc1cccc(-c2ccc([C@@H]3[C@H]4CN(S(=O)(=O)c5cccs5)CCCCN4[C@H]3CO)cc2)c1	4.2
COc1ccc(CNC(=O)C[C@H]2CC[C@@H](NC(=O)CN(C)C)[C@@H](CO)O2)cc1	0.99
C[C@@H]1CCCCO[C@@H](CN(C)S(=O)(=O)c2cn(C)cn2)[C@@H](C)CN([C@@H](C)CO)C(=O)c2cc(NC(=O)Nc3cccc4ccccc34)ccc2O1	-4.2*
O=C1CN(S(=O)(=O)c2ccccc2)C[C@@H]2[C@@H](c3ccc(Br)cc3)[C@H](CO)N12	-1.9
c1ncc(-c2ccc(C3[C@@H]4CN(Cc5cocn5)C[C@H]3N4)cc2)cn1 (stereo partly drawn)	3.7
O=C(Nc1cccc(F)c1)N1CCCCN2[C@H](CO)[C@H](c3ccc(C#Cc4cccnc4)cc3)[C@@H]2C1	-1.6
